Compound activity from PubChem BioAssay.
Hits are enriched below; roughly 4.1% of the tested compounds scored in any of these assays.
MIN6 prolif: inducers of MIN6 beta-cell proliferation, primary screen, ATP luminescence, uHTS; 330,000 compounds, 0.29% hits; MIN6 cells proliferation, ATPlite luminescence, 48 h; cells starved in 0.2% serum; 100% = growth in 10% serum; proliferation, % at 10 µM;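 active = compounds whose signal lies at least 3.5 SD above the mean of all wells on their plate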;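 also: 0% = DMSO-treated cells in low-serum medium and 100% = 10% serum control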
FAS-TE inh: FAS thioesterase domain inhibitors, primary screen, biochemical, fluorescence intensity, uHTS. Fatty acid synthase (Homo sapiens), P49327. inhibition, % at 15 µM. recombinant FAS-TE, OMFH fluorogenic substrate, fluorescence endpoint. 360,000 compounds, 0.67% hits;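 active = compounds whose normalised, plate-corrected inhibition of enzyme fluorescence in the single-dose primary screen is 50% or more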;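 also: 0% = DMSO with enzyme and 100% = substrate without enzyme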
pCIP destab: p/CIP-EGFP fusion destabilizers, primary screen, fluorescence, F442A cells | Q05BA5 | 16 h | decrease of EGFP signal, % at 10 µM | 290,000 compounds, 0.01% hits;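 active = EGFP signal decrease of at least 30% at 10 µM or well 3 SD below plate mean, unless failing retest; inactive = the rest, including hits failing retest or dose response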
Target sequence (Q05BA5 1-1403): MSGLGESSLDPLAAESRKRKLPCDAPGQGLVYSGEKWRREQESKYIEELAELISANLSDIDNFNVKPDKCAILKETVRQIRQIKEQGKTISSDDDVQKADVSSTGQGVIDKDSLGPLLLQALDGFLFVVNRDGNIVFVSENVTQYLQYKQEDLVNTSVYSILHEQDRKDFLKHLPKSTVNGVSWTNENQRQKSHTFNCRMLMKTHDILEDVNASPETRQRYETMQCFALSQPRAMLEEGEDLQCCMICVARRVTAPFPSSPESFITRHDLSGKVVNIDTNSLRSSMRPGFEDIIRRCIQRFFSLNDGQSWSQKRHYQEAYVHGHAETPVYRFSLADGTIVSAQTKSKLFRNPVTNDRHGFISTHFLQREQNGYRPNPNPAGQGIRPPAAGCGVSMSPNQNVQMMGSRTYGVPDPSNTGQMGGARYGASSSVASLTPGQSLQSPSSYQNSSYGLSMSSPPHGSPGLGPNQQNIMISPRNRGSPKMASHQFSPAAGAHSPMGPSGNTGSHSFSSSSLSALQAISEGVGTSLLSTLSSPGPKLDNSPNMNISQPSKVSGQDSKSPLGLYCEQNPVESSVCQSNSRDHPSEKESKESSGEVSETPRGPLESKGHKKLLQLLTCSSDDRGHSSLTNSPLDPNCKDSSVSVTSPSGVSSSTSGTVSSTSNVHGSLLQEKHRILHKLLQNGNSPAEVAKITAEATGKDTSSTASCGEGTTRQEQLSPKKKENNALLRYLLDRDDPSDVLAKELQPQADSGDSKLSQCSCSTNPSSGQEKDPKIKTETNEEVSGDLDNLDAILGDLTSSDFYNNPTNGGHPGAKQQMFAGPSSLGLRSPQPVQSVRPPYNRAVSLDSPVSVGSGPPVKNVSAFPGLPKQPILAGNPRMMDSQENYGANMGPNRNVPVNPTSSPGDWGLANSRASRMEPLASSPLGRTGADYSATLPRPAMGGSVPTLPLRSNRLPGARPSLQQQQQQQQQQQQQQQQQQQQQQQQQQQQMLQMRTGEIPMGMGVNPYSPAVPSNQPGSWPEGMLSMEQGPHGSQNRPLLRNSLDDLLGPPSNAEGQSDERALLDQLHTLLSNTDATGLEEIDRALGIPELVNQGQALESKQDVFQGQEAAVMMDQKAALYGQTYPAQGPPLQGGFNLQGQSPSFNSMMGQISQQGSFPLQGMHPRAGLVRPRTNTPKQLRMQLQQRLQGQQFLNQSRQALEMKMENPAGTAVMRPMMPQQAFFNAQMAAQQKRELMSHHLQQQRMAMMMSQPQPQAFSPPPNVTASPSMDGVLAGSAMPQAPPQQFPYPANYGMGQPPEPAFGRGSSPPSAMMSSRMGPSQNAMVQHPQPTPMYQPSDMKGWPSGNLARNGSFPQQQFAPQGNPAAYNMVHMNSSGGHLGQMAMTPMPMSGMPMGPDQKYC
MPTP inh: mitochondrial permeability transition pore inhibitors, primary screen, biochemical, isolated mouse mitochondria, absorbance; AID 602449, 2012; 360,000 compounds, 1.4% hits; inhibition, % at 10 µM; Ca2+ swelling absorbance, 30 min;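 active = inhibition of 50% or more, scaled per plate between neutral and stimulator controls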;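 also: 0% = DMSO wells given calcium and 100% = 1 mM EGTA wells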
NR3A LBD binder: binders of NR3A ligand-binding domain, primary screen, biophysical, differential scanning fluorimetry, uHTS | Tm shift relative to glycine control, % at 25 µM | 340,000 compounds, 2.5% hits | Glutamate receptor ionotropic, NMDA 3A (GRIN3A) ligand-binding domain | AID 1259313, 2017 | NR3A LBD differential scanning fluorimetry, Tm shift; 0% = protein alone, 100% = glycine-bound protein;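 active = melting temperature shift of at least 10% of the positive control shift, at one fixed dose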
An asterisk follows results filed as active; x = no result given.

SMILES	MIN6 prolif	FAS-TE inh	pCIP destab	MPTP inh	NR3A LBD binder
N#CC(Sc1ccccn1)c1ccc(Cl)cc1 (stereo unspecified)	1.2	12.6	5.6	-1.0	-1.0
O=c1[nH]c2ccc(Br)cc2c(=O)o1	x	5.5	x	-0.2	x
O=c1[nH]c(S)c(/C=C2\C=Nc3ccccc32)s1	-4.1	-7.9	-8.3	-0.6	33.7*
N#C/C(=C/c1ccc(Br)s1)C(=O)NCCc1c[nH]c2ccccc12	0.0	29.9	5.5	1.9	23.4*
COc1ccccc1C(=O)Nc1ccc(S(=O)(=O)Nc2cc(C)nc(C)n2)cc1	-0.3	-4.5	-6.5	-1.1	15.7*
COC(=O)CC1Sc2ccccc2NC1=O (stereo unspecified)	1.0	-9.3	-9.0	0.0	13.9*
CCN(c1ccccc1)S(=O)(=O)c1ccc(Cl)c(NC(=O)COC(=O)c2ccc(O)cc2)c1	-5.2	1.2	-12.4	2.3	16.3*
CCCCOC(=O)C1Cc2ccccc2C(=O)O1 (stereo unspecified)	1.4	-2.7	6.8	2.4	-0.9
Cc1ccc(-n2c(=O)c3sccc3n(Cc3cc(=O)n4cc(Cl)ccc4n3)c2=O)cc1F	0.0	7.2	-0.6	-2.3	14.8*
O=C(c1cccc(Br)c1)N1CCCC1	1.4	-5.6	7.0	-2.2	12.7*
Cc1cc(C)c(N2C(=O)C3C4CC(=O)C(c5ccccc54)C3C2=O)c(C)c1 (stereo unspecified)	0.6	-0.7	-17.5	0.9	0.5
Fc1ccc(COc2ccc(Br)cc2CNCc2ccncc2)cc1	-3.2	7.5	-6.3	2.3	-1.2
CC(C)(C)OC(=O)N1CCC[C@H]1C(=O)N/N=C/c1cccc2cccnc12	-0.1	-2.9	-3.4	0.7	13.9*
O=C1CCCN1CCCNc1nc(NCc2ccccc2)nc2ccsc12	x	-5.4	x	1.9	x
Cc1ccc(N(CC(=O)Nc2ccccc2C(=O)N2CCOCC2)S(C)(=O)=O)cc1	-2.6	-5.3	-27.1	-2.2	13.1*
O=C1C[C@@H]2c3c(cccc3CN1Cc1ccccc1F)C[C@@H](O)[C@H]2O	x	-11.7	x	-1.2	-1.8
CCn1c(CNC(=O)c2ccc3c(c2)OCO3)nnc1SCC(=O)Nc1cc(C)ccc1OC	0.8	-3.5	-20.9	-6.4	10.2*
Cc1cc(C)n2c(NC3CCCCC3)c(-c3cccnc3)nc2n1	x	-10.1	x	1.1	x
CC1CCN(S(=O)(=O)c2cccc(C(=O)Nc3nncs3)c2)CC1	-2.4	-4.1	8.5	-0.5	17.4*
COc1ccc(NC(=O)C[C@H]2C(=O)N(C3CCCCC3)C[C@@H]2C)cc1	x	-4.0	x	-0.5	x
C/C(=N\NC1=NCCN1)c1ccccc1	-2.3	-12.6	-3.8	2.0	-0.6
CCn1c(O)c(/C=C2\C=NN=C2c2ccccc2)sc1=S	-4.9	-49.4	-10.5	17.5	-2.1
COc1ccc(-n2nnnc2-c2cccnc2)cc1	-0.5	-6.7	-11.9	-4.4	15.3*
Cc1ccc(C(c2sc3ncnn3c2O)N2CCCCC2)cc1 (stereo unspecified)	-0.7	-42.5	2.3	0.9	-2.9
O=C(N/N=C/c1ccc(O)cc1)c1cc(-c2ccccc2)nc2ccccc12	1.2	3.4	1.3	1.1	13.4*
SMILES	MIN6 prolif	FAS-TE inh	pCIP destab	MPTP inh	NR3A LBD binder
COc1ccc2nc(NC(=O)c3ccc(F)cc3)sc2c1	-0.7	1.0	-4.7	2.6	10.1*
Cc1cccc(NC2=NC(C)(C)N=C(N)N2)c1	-4.7	-9.1	1.3	0.8	-0.9
COc1ccc(S(=O)(=O)N2CCCCC2)cc1NC(=O)Cc1ccc(Br)cc1	x	27.7	x	0.7	-0.1
O=C(COC(=O)/C=C/c1ccc2ccccc2n1)NNC(=O)c1ccccc1	x	-8.4	x	0.8	x
Cc1nc(-c2cccc(NC(=O)c3cccs3)c2)cs1	-0.9	-3.9	10.7	-0.1	0.4
COc1cccc(-c2cc(N)nn2C(=O)Nc2ccc(Cl)cc2)c1	-4.3	6.7	-10.6	1.5	26.7*
COc1ccc(C2CC(c3ccc(Br)cc3)=NN2C(=S)Nc2ccccc2)cc1 (stereo unspecified)	-1.5	25.9	-4.2	3.5	11.3*
Cc1ccc(C(=O)Nn2c(O)c(C=C3N=c4ccccc4=N3)sc2=S)cc1	-4.0	-3.5	-0.5	-1.2	26.9*
O=c1oc(-c2ccccc2)nc2sc3c(c12)CCC3	-0.9	41.3	-3.3	-0.4	-1.4
Nc1ccn([C@@H]2O[C@H](C(=O)N3CCSC3)[C@@H](O)[C@H]2O)c(=O)n1	x	-4.5	x	-2.7	x
COc1ccc(/C(N)=N/OC(=O)CSc2ccccc2)cc1OC	2.6	7.9	2.4	-0.9	-1.5
O=C(/C=C/c1ccccc1)c1ccccc1	-7.5	8.5	5.6	0.6	1.3
CC(=O)Nc1ccc(/C=N/NC(=O)CCN2CCN(c3ccccc3)CC2)cc1	-3.0	-4.9	10.0	1.7	33.0*
COc1ccccc1CNC(=O)COC(=O)c1cc(S(=O)(=O)N2CCOCC2)ccc1Cl	1.0	-1.2	x	-2.3	-0.4
CCN(CC)S(=O)(=O)c1ccc(N2CCOCC2)c(NC(=O)COc2ccc(OC)cc2)c1	0.9	19.6	x	-1.0	-0.4
CCOc1ccc2nc3ccc4[nH]onc4c3c2c1	-2.4	-48.0	x	42.1	30.8*
COc1ccc(CC(=O)N(Cc2ccccc2)c2cccc(C)c2)cc1OC	0.8	7.2	-13.1	-0.6	9.6
CC(=O)CSc1ccc(-c2nc3cc(C)c(C)cc3[nH]2)cn1	-4.4	1.2	-6.9	-2.2	-3.4
CN(/N=C/c1ccc(O)cc1O)c1ncc(C(F)(F)F)cc1Cl	-3.3	26.8	-8.6	4.4	25.9*
Cc1ccc(OCC(=O)N2CCCCC2)c(Br)c1	0.9	-6.7	-7.7	0.0	17.1*
C=C(C)[C@@H]1C2=CC(C(=O)OC)=C(C[C@H](C(=C)C)[C@H]3O[C@H]3C3=C[C@H]1OC3=O)O2	x	-0.3	x	0.0	x
CCCCCCCCCCCCCCCC[n+]1ccc(C(N)=O)cc1	0.0	-132.7	3.2	-2.3	15.5*
Cn1cccc1-c1nc2ccc(NC(=O)c3cccs3)cc2[nH]1	-0.3	-3.8	-5.2	5.9	16.1*
S=C(NCc1ccncc1)Nc1cccc(Cl)c1	0.4	-2.8	-9.2	3.5	0.8
